Screens: PubChem BioAssay, National Center for Advancing Translational Sciences (NCATS)
AMA1-RON2 inh: AMA1-RON2 (P. falciparum) interaction inhibition; AlphaScreen AMA1-biotinylated RON2 peptide binding; Potency, µM (doses to about 58.2 µM), for the others: top-dose activity change, negative = inhibition, hits mostly inhibitors; 360,000 tested, 0.2% active; AID 720542;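 note: 0% = vehicle wells and -100% = peptide control; nearly all actives have a fitted effect of over 45% in size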
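AMA1 (3D7) with his tag at 25 nM final met compounds first, then biotinylated RON2 peptide at 25 nM; detection used donor plus acceptor beads, 10 µg/mL apiece, read by AlphaScreen after 30 min at room temperature.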
Pf growth 48h: P. falciparum growth inhibition at 48 hours (one generation) | P. falciparum luciferase growth in erythrocytes, 48 h | Potency, µM (titrated, usually from 28.7 µM), for inactives: at the top dose activity change, negative = inhibition, usual class: inhibitors | 310,000 tested, 5.9% active | AID 504832; note: % is set by controls: 0 for no effect and ±100 for the full control effect
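Parasite viability was followed by luminescence of a genomically integrated firefly luciferase. Cultures held 0.1% parasitemia at 2% hematocrit (final), incubated under 5% CO2 at 37 C.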
Pf growth 96h: P. falciparum growth inhibition at 96 hours | Potency, µM (top dose mostly 28.7 µM), without a hit: at the top dose activity change, negative = inhibition, usual class: inhibitors | 320,000 tested, 6.9% active | P. falciparum luciferase reporter growth, 96 h; note: % is set by controls: 0 for no effect and ±100 for the full control effect
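Luminescence readout: decreased luciferase signal marks inhibited growth of reporter-expressing P. falciparum in infected red cells (2% hematocrit, 0.05% parasitemia final), exposed to compound two generations (96 h, 37 C, 5% CO2).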
Sm TGR block: inhibitors of Schistosoma mansoni thioredoxin glutathione reductase; Q962Y6; purified TGR, DTNB reduction, TNB absorbance 405 nm; Potency, µM (top dose mostly 114 µM), without a hit: at the top dose activity change, negative = inhibition, actives largely listed as inhibitors; 360,000 tested, 3% active; AID 485364; note: % is set by controls: 0 for no effect and ±100 for the full control effect; nearly all actives have a fitted effect of over 60% in size
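TGR 20 nM + NADPH 100 uM (dispensed conc.), cpd preinc 15 min RT; start with NADPH (500 uM addition) then DTNB (15 mM addition). Kinetic TNB absorbance, 405 nm filter. Four-parameter Hill fit across titration.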
NS1 function inh: inhibitors of influenza NS1 protein function | Potency, µM (highest dose often 46.1 µM), without a hit: at the highest dose activity, positive = more growth | 270,000 tested, 0.4% active | AID 2326; calls by dose curve; note: actives are rising curves; nearly all actives have a fitted effect of over 50% in size
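S. cerevisiae expressing influenza A NS1, grown in glucose, washed, then diluted 1:100 into pH 6.0 -URA galactose medium with 23 nl compound. Growth recovery read as OD600; NS1-free strain serves as control.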
Active calls of the source: *; u = inconclusive; x = no result given; [ ] = dose if it differs, or a comment. Hits are enriched below; roughly 11% of the tested compounds scored in any of these assays. Unless noted, calls come from the whole dose curve; as a rule, active = well fitted curve in the direction sought with a large enough effect; inconclusive = small, poorly fitted or top-dose-only effect, or another doubt; inactive = no such curve, though single readings can be large; an effect the other way counts as inactive or inconclusive. Potency is the fitted concentration of half-maximal effect.

SMILES	AMA1-RON2 inh	Pf growth 48h	Pf growth 96h	Sm TGR block	NS1 function inh
O=S1(=O)CCN(OCc2ccc(F)cc2Cl)CC1	-17%	7%	4%	-3%	x
CC(C)(CO)NCc1ccc(Br)cc1	-10%	0%	u	3%	x
O=C1CC(Sc2cccs2)C(=O)N1c1ccccc1 (centres undefined)	3%	-19%	0%	6.3µM*	-63%
COc1ccc(NC(=O)c2cc(-c3ccco3)nc3ccccc23)cc1S(=O)(=O)N1CCOCC1	-22%	u	u	7.9µM*	u
O=C(C[n+]1cc(-c2ccccc2)n2c1CCCCC2)c1ccc(Cl)cc1	-15%	1.5µM*	0.66µM*	6%	3%
Cc1ccc(C(=O)N/N=C/C2=Cc3ccccc3OC2C)cc1 (centres undefined)	11%	u	u	6%	-18%
COc1ccc(-n2c(CN3CCC(C(N)=O)CC3)nc3ccc([N+](=O)[O-])cc3c2=O)c(OC)c1	17%	0%	u	45µM*	-3%
CCCCn1c(CCC)nc([N+](=O)[O-])c1Sc1ccc(Cl)cn1	-18%	10µM*	15µM*	22µM*	-14%
CCCOc1ccccc1N/C(N)=N/c1nc(C)cc(C)n1	-7%	15µM*	-23%	x	u
CN1CCN(C(=O)c2ccc3c(c2)N(Cc2ccc(C(F)(F)F)cc2)C(=O)c2ccccc2S3)CC1	x	x	x	-32%	x
COc1ccc2cc(Br)ccc2c1CC(=O)NC1CC(C)(C)NC(C)(C)C1	-7%	x	8.3µM*	6%	-8%
O=C(CSc1nnc(NC(=O)c2ccco2)s1)Nc1ccc2c(c1)OCCO2	-5%	71%	52%	1%	6%
O=C(NCc1ccccc1)C1CCCN1C(=O)Nc1ccccc1[N+](=O)[O-] (centres undefined)	2%	17%	u	-12%	8%
Cc1cc2nc(C)n(CCCNC(=O)Nc3ccc(C#N)cc3)c2cc1C	-1%	10µM*	4%	-10%	-5%
CCc1cc(CNC(=O)CC2C(=O)NCCN2Cc2ccc(-c3ccccc3)cc2)on1 (centres undefined)	15%	-16%	2.1µM*	u	18%
COc1ccccc1C(=O)COC(=O)Cc1c[nH]c2ccccc12	17%	13%	44%	0%	x
Cc1ccc(N2C(=N)SCC2=O)cc1Cl	9%	-13%	u	6%	-9%
CCCN1C2CCCC1CC(NC(=O)Nc1cccc(C(C)=O)c1)C2 (centres undefined)	2%	u	u	1%	-1%
C#CCOCCOCCOCCNc1nc(N2CCN(C(=O)CCCCCCCCCCNC(=O)[C@@H](CCSC)n3cc(CCO)nn3)CC2)nc(N2CCN(C(=O)CCCCCCCCCCNC(=O)[C@@H]([C@H](C)O)n3cc(C)nn3)CC2)n1	-1%	0.15µM*	0.17µM*	-24%	x
CC(C)(C)OC(=O)NCCCC[C@H](NC(=O)c1nc[nH]c1C(=O)NC1CCN(C(=O)OC(C)(C)C)CC1)C(=O)OC(C)(C)C	133%	2.1µM*	2.3µM*	-21%	-5%
c1cc2c3c(cccc3c1)C(N1CCCCCC1)=N2	11%	-6%	1%[5.75 µM]	-1%	-4%
Nc1nc(N)nc(-c2cc(Cl)ccc2Cl)n1	-12%	-5%	8.5µM*	x	x
Cc1ccc(-c2noc(C3CCCN(S(=O)(=O)c4ccc5ccccc5c4)C3)n2)o1 (centres undefined)	-6%	x	u	40µM*	0%
CCc1cc(C(c2ccc(OC)c(OC)c2)N2CCOCC2)c(NC(=O)c2ccccc2)s1 (centres undefined)	u	u	u	2.5µM*	16%
Cc1cc(NS(=O)(=O)c2ccc(NC(=O)COc3ccc(Cl)c(C)c3)cc2)no1	-3%	-14%	-3%	-7%	9%
CCSc1nnc(NC(=O)NC(C)(C(F)(F)F)C(F)(F)F)s1	29%	u	u	-3%	-26%
CCOC(=O)c1oc2cc(O)c(CC)cc2c(=O)c1-c1cscn1	-1%	5%	28%	-3%	x
NC(=O)NC(=O)Nc1ccccc1Cl	-5%	30%	10µM*	-22%	-5%
Cc1cc(O)c(C(c2ccccc2)N2CCN(C)CC2)c(=O)n1Cc1ccco1 (centres undefined)	x	x	x	5.6µM*	x
COc1cc(/C=C(\C#N)c2nc3ccccc3[nH]2)ccc1Oc1ccc([N+](=O)[O-])cn1	54%	5.9µM*	4.1µM*	-1%	16%
